Compound activity as filed in PubChem BioAssay.
An excerpt weighted towards active compounds, which were near 4.1% of everything screened.
DAX1 inh-1 = NR0B1 (DAX1) inhibition | P51843 | HEK293 Gal4-DAX1 luciferase reporter, luminescence | inhibition, % at 6.75 µM | hit rate 0.99% among 340,000 | AID 504766;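 active = inhibition above the mean over all tested compounds plus 3 SD, cut at about 4.2% in these data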;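 note: 0% = DAX1-transfected cells with DMSO and 100% = empty-vector control cells with DMSO; inhibition shows as a rise in luminescence from relieved DAX1 repression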
Target sequence (P51843 207-470 limits assumed): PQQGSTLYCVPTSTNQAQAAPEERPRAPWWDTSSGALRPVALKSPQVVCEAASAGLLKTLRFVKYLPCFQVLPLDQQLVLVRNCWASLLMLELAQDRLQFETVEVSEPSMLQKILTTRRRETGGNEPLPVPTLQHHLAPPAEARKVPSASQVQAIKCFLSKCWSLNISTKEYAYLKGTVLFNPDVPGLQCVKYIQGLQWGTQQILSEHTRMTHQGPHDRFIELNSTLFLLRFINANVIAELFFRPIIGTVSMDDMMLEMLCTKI
hgDAF-12 ag = hgDAF-12 agonism, primary luciferase screen; HEK293 GAL4-hgDAF12 UAS-luciferase reporter, agonist luminescence; normalized to butyrate control; activation, % at 6.8 µM; hit rate 1.8% among 370,000; AID 687014;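 active = activation above a cutoff set at the mean of all screened compounds plus 3 SD, cut at about 10% in these data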;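 note: 0% = DMSO wells and 100% = sodium butyrate wells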
hcDAF12 agonist = activates DAF-12 receptor from parasite H. contortus; HEK293 hcDAF-12 lit1-tk-luc reporter, luminescence; 0% DMSO, 100% Δ7-dafachronic acid; activation, % at 6.8 µM; hit rate 1.4% among 370,000; AID 652067;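 active = activation above the mean of all tested compounds plus 3 SD, cut at about 5.5% in these data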;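 note: 100% = response to 3 µM Δ7-dafachronic acid high control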
DAX1 inh-2 = inhibitors of DAX1 repression of SF-1 activated StAR promoter; HEK293T StAR-luciferase reporter, SF-1/DAX-1 repression relief; inhibition, % at 6.8 µM; hit rate 1.1% among 370,000;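 active = inhibition above the mean over all tested compounds plus 3 SD, cut at about 3.6% in these data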;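 note: 0% = DAX-1 cells with DMSO and 100% = cells lacking DAX-1 with DMSO; higher inhibition means more luminescence from relief of DAX-1 repression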
ssDAF12 agonist = activates DAF-12 receptor from parasite S. stercoralis. HEK293 ssDAF-12/GRIP1 lit1-tk-luc reporter, luminescence; % of 3 µM dafachronic acid response. activation, % at 6.8 µM. hit rate 1% among 370,000;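 active = activation above the mean over all tested compounds plus 3 SD, cut at about 0.9% in these data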;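 note: 0% = DMSO-only wells and 100% = 3 µM delta7-dafachronic acid wells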
* = called active by the depositor; x = no result shown.

SMILES | DAX1 inh-1 | hgDAF-12 ag | hcDAF12 agonist | DAX1 inh-2 | ssDAF12 agonist
O=C(NC1CCCCC1)c1cc(-c2ccc(O)cc2)on1 | 0 | 9 | 4 | 2 | 0
O=C(NCCC(=O)N1CCc2ccccc21)c1ccco1 | 1 | 6 | 5.8* | 1 | -1
Nn1c(=O)[nH]c2c([nH]c3ccccc32)c1=O | 0 | 6 | 5 | 0 | 0
CCN(C[C@H]1N[C@@](Cc2ccccc2)(C(=O)OC)[C@H]2C(=O)N(Cc3ccccc3)C(=O)[C@@H]12)C(=O)C1CCCCC1 | 1 | 3 | 0 | 4.2* | 0
CCOC(=O)c1sc(-c2ccc(OC)cc2)cc1N | 3 | 12* | 4 | 2 | 0
C/C(=N\Nc1ccc(C(=O)O)cc1)c1ccc2c(c1)Nc1ccccc1S2 | 6.1* | 0 | 0 | 0 | -2
Cc1ccc(S(=O)(=O)N2CCCc3nc(-c4ccc(F)cc4)ccc32)cc1 | x | 1 | -1 | 0 | 0
O=C(CNC(=O)c1cccc(F)c1)N/N=C/c1cccnc1 | 0 | -2 | 0 | 0 | 0
Nc1ccc2oc3ccc(N)cc3c(=O)c2c1 | 0 | 11* | 5.6* | 4.2* | 1
O=C(CSc1nnc(-c2cccnc2)n1-c1ccc(Cl)cc1)Nc1ccc(S(=O)(=O)Nc2nccs2)cc1 | x | -3 | -2 | 0 | -2
O=C(O)C=Cc1c[nH]c2nccnc12 | -1 | 1 | 0 | -1 | -1
COC(=O)[C@]1(C)N[C@H](CN(C)C(=O)c2ccccc2)[C@@H]2C(=O)N(Cc3ccccc3)C(=O)[C@@H]21 | -1 | 2 | 2 | 0 | -1
CCn1c(SCc2ccccc2Cl)nc2ccccc21 | 3 | 6 | 2 | 1 | -1
Cc1nn(-c2ccccc2)c(-c2ccccc2[N+](=O)[O-])c1CC#N | x | -2 | -2 | 0 | -2
Cn1cccc1/C=N/NC(=O)c1ccncc1 | x | -1 | 6.2* | 0 | -1
Cc1cc(C(=O)NCCC2=CCCCC2)ccc1[N+](=O)[O-] | x | 11* | 3 | 3 | -1
CC(=O)Nc1ccc(S(=O)(=O)NCC2CCCO2)cc1 (centres undefined) | 5.1* | 0 | 0 | 0 | -1
COc1cccc(-c2ccc(SCC(=O)NCCc3ccccc3)nn2)c1 | -1 | 3 | 4 | -3 | -1
Cn1cc(/C=C(\NC(=O)c2ccccc2)C(=O)NCCCN2CCOCC2)c2ccccc21 | 0 | 0 | 2 | -1 | 1.3*
S=C(NCc1ccccn1)Nc1ccc(Br)cc1Cl | 5.6* | 6 | 1 | 2 | 0
O=C(Nc1ccn(CCCNCC(c2ccccc2)c2ccccc2)c(=O)n1)OCc1ccccc1 | 4.4* | 1 | 2 | 0 | -2
O=[N+]([O-])c1cccc(-n2nnnc2CNCc2ccccc2)c1 | 5.7* | -2 | 0 | -1 | -2
CC(C)(C)c1ccc(C#C[C@@H]2C=C[C@@H](O)[C@@H](COC(=O)NCc3ccccc3)O2)cc1 | x | 1 | 1 | -1 | 0
CCCC12CN3CCN(CC(C3)/C1=N\NC(=O)c1ccccc1N)C2 | 2 | 6 | 2 | 2 | 0
Cc1cccc(Nc2nnc(SCC(=O)NCC3CCCO3)s2)c1C (centres undefined) | -1 | 6 | 2 | -1 | -1
SMILES | DAX1 inh-1 | hgDAF-12 ag | hcDAF12 agonist | DAX1 inh-2 | ssDAF12 agonist
CC(Sc1nnc(C2CC2)n1C1CC1)C(=O)N(C)Cc1cccc(F)c1 (centres undefined) | 0 | -2 | -1 | -1 | -2
O=C(Cn1cncn1)c1ccccc1 | 5.7* | 0 | -2 | 0 | 0
O=C(Nc1ccc2c(c1)OCO2)c1ccc(CO)cc1 | 1 | 8 | 3 | 4.2* | 0
O=C1COC(c2ccccc2O)=NN1CCCl | 0 | -2 | 0 | 0 | 0
Cc1cccc(Nc2nnc(SC/C(O)=C(\C#N)c3nc4ccccc4[nH]3)s2)c1C | 1 | 2 | 5 | 0 | 1.0*
COC(=O)CCC(=O)OC1(C)C(=O)C=C2C=C(C3CC3)N(CCc3c[nH]c4ccccc34)C=C2C1=O (centres undefined) | 0 | 1 | 6.3* | 0 | 0
O=C(Nc1nccs1)c1ccc(Br)o1 | 2 | 8 | 5.8* | 1 | -1
COC(=O)c1ccc2nc(NC(=O)C3CC3)sc2c1 | 1 | 9 | 0 | 0 | -1
